N-glyco inh: blocks N-linked glycosylation in D54 reporter cells. D54 ERlucT glycosylation luciferase reporter, 24 h; percent of 100 nM tunicamycin response. AID 588692. 360,000 tested, 0.23% active. reporter increase, % at 12.5 µM;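 active = mean luciferase reporter signal, scaled so untreated is 0 and the glycosylation-blocking control 100, at or above a set limit in every replicate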;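 also: luciferase carries N-glycosylation sites so blocking glycosylation raises the light; 0% = median of neutral control wells and 100% = median of 100 nM tunicamycin wells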
CaV13 FRET inh: Primary screen for inhibitors of IQ motif and Ca2+-dependent inactivation inhibitor domain binding in CACNA1D, Förster resonance energy transfer in living cells, …; HEK cells, CFP/YFP FRET ICDI-IQ, plate reader, 10 min; percent FRET-ratio fall versus neutral wells; inhibition, % at 12.3 µM; 340,000 tested, 0.098% active;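 active = mean replicate inhibition of at least 30% and at least 1% of replicates passing that level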;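 also: 0% = median of the neutral control wells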
DSG3 Ab inh: blocks pemphigus antibody binding to human desmoglein-3. P32926. binding (percent of control), % at 10 µM. DSG3-coupled beads, scFv-anti-DSG3-GFP binding, flow cytometry; active compounds read low. AID 588358. 310,000 tested, 0.48% active;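 active = binding more than 3 SD below its plate's average and above zero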;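 also: hits lower antibody fragment binding to DSG3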
Vif inh: HIV Vif inhibition; HEK293T cells, Vif self-association by quenched fluorescence, imaging, 24 h; inhibition, % at 7.49 µM; 340,000 tested, 0.35% active; AID 602346; in the data active = inhibition above about 50%, passing the limit was not always enough
NSD2 HMT inh: NSD2 (human) methyltransferase inhibition. inhibition, % at 12.5 µM. NSD2 peptide methylation, AlphaScreen, 120 min. 310,000 tested, 0.54% active. O96028; in the data active = inhibition above about 50%
ATG4B inhibitor: blocks human ATG4B protease cleavage of LC3 substrate; ATG4B cleavage of LC3-PLA2, NBD-HPC fluorescence, 1 h; 340,000 tested, 0.51% active; inhibition, % at 8.33 µM; Q9Y4P1; in the data active = inhibition above about 40%
Active calls of the source: *; nt = no result shown; + = active, no number; ! = not active in a repeat. In the library only some 1.9% were active in any assay of this set; here they are far more common.

SMILES | N-glyco inh | CaV13 FRET inh | DSG3 Ab inh | Vif inh | NSD2 HMT inh | ATG4B inhibitor
CCn1cc(C(=O)Nc2ccc(NC(=O)c3ccco3)cc2)c(=O)c2ccc(C)nc21 | -1 | -5 | 97 | 2 | 12 | 8
Cc1ccc(-c2nc(Nc3cccc(O)c3)c3ccccc3n2)cc1 | 3 | -4 | 91 | 8 | -3 | 4
O=C(Nc1nnc(CSCc2ccc(F)cc2)s1)c1ccc([N+](=O)[O-])cc1 | -1 | -10 | 94 | -3 | 1 | -6
S=c1[nH]nc(-c2ccco2)n1-c1ccccc1Cl | 1 | 7 | nt | 4 | -4 | -11
CCOc1ccccc1NC(=O)C(=O)N/N=C/c1ccc([N+](=O)[O-])cc1 | 0 | -2 | 93* | 4 | -6 | 3
CCN(CC(=O)Nc1cc(Cl)cc(Cl)c1)CC(=O)NC1CCS(=O)(=O)C1 (stereo not drawn) | 2 | -2 | 89 | 54* | -2 | 0
COc1ccc2sc3cccc(NCCN(C)C)c3c(=O)c2c1 | 140* | -5 | nt | 2 | 41 | nt
CC(C)Oc1ccc(F)cc1-c1cc(C(=O)Nc2ccc(C(C)(C)C)cc2)[nH]n1 | 42* | -5 | nt | 0 | -4 | nt
CSCC[C@H](NC(=O)OC(C)(C)C)c1nnc(SCc2ccccc2)o1 | -4 | -2 | 101 | -6 | -2 | -4
Cc1ccc(N=Nc2c(N)n(-c3ccccc3)[nH]c2=O)cc1 | 1 | nt | -0.7* | 5 | 3 | 5
c1cc(CNCCN2CCNCC2)ccn1 | 2 | -5 | 58* | -8 | -2 | -5
COc1cc(-c2noc(C)c2C(=O)NCc2ccc3c(c2)OCO3)cc(OC)c1OC | 2 | -10 | 109 | 2 | nt | 5
Cn1cccc1/C=C1\SC(=S)N(NC(=O)c2ccccc2O)C1=O | 2 | -17 | 71 | 4 | nt | 9
CC1(C(=O)NCc2ccco2)Cc2c(-c3cccc(C(N)=O)c3)ccnc2O1 (stereo not drawn) | 38* | -5 | nt | 14 | 0 | nt
COCCNC(=O)c1nn2c(C(F)(F)F)cc(-c3ccccc3)nc2c1Cl | 3 | -5 | 115 | 106* | -3 | -3
CCc1ccc(NC(=S)Nc2ccc(S(=O)(=O)Nc3ncccn3)cc2)cc1 | 1 | -2 | 104 | -2 | nt | -3
O=[N+]([O-])c1ccc(N2CCCCC2)cc1N1CCOCC1 | 0 | -3 | 101 | nt | 6 | 3
COc1ccc(O)c(CNn2c(-c3ccc(Br)cc3)nc3ccccc3c2=O)c1 | -1 | -6 | 105 | 2 | 3 | -4
COc1ccc(Cl)cc1C(=O)NC(=S)Nc1nc(C)cc(C)n1 | 4 | -18 | nt | -2 | -2 | -5
COc1ccc(C(=O)/C(=C/O)N=Nc2ccc(F)cc2)cc1 | 0 | -5 | -4.7* | 0 | 5 | 7
N#Cc1ccccc1Cn1cc(/C=N/Nc2ccc([N+](=O)[O-])cn2)c2ccccc21 | -14 | -8 | 101 | 158* | 0 | -6
Cc1ccc(NC(=O)c2ccc(NCc3ccco3)c([N+](=O)[O-])c2)cc1Cl | -5 | -4 | 97 | 82* | -2 | -9
COC1=C(Nc2ccccc2)C(=O)c2ccccc2C1=O | -1 | -6 | 97 | nt | 75* | 6
CCOC(=O)CSc1nc2ccc(C)cc2cc1C#N | -8 | -9 | 100 | -13 | nt | 6
CN(C)/C=C/C(=O)c1c(F)cccc1F | 0 | 94* | nt | -5 | -1 | 14
SMILES | N-glyco inh | CaV13 FRET inh | DSG3 Ab inh | Vif inh | NSD2 HMT inh | ATG4B inhibitor
CCOC(=O)/C(=N/Nc1ccccc1OC)N1CCCc2ccccc21 | -2 | -21 | nt | 4 | -3 | 1
COc1ccc(C(=O)c2ccc(Cl)c([N+](=O)[O-])c2)cc1 | 1 | -2 | 133 | 69* | 1 | 2
O=C(COc1ccccc1F)Nc1ccc2c(c1)CCC2 | 1 | -16 | nt | -1 | 12 | -4
CCOC(=O)C1=C(C)N=C(/N=C/N(C)C)SC1c1ccccc1 (stereo not drawn) | 4 | -9 | 98 | -2 | 25 | 3
COc1cc(-c2cc3nc(NCCc4ccncc4)ccn3n2)cc(OC)c1OC | 28* | -11 | nt | -8 | -1 | nt
CC1=C(C#N)c2nc(N)c(C#N)c(C)c2/C1=C\c1ccc(OCC(=O)O)c(Cl)c1 | 1 | -5 | 87 | -2 | 57* | 5
CC(C)(C)NC(=O)CN(Cc1ccc(F)cc1)C(=O)Cn1nnc(-c2ccc(F)cc2)n1 | -2 | -5 | 90 | 58* | 25 | 7
COc1ccnc(N2CCN(c3cccc(C(F)(F)F)c3)CC2)c1C#N | 0 | -4 | 79* | -1 | -2 | 12
COc1ccccc1NC(=O)CCNC(=O)c1ccc(C)cc1 | 1 | -5 | 105 | 12 | -2 | -1
CCN(CC(=O)Nc1cc(Cl)ccc1C)CC(=O)NC1CC1 | 2 | -5 | 96 | -7 | -1 | nt
CC(C)(C)c1ccc(C(=O)NNc2cc(N3CCCCC3)nc(N3CCCCC3)n2)cc1 | -6 | -8 | nt | 3 | nt | 16
COc1cccc2c1NC(C(=O)O)C1CC=CC21 (stereo not drawn) | 2 | nt | 13* | 0 | nt | 18
COc1ccc(/C=N\NC(=O)c2ccc(Cn3cc(Br)c([N+](=O)[O-])n3)o2)c(OC)c1C | 2 | -4 | 65* | nt | 3 | 1
Cc1cc(NS(=O)(=O)c2ccc(NC(=O)CSc3nnc(-c4ccc(Cl)cc4)n3Cc3ccco3)cc2)nc(C)n1 | nt | nt | nt | nt | 0 | nt
CCCOc1ccc(/C=N/Nc2ccc(C(=O)O)cc2)c(OCCC)c1 | 6 | -6 | 93 | -12 | 3 | 9
COc1cc(/C=C2\SC(=S)N(C(C(=O)O)c3ccccc3)C2=O)ccc1O (stereo not drawn) | 2 | -7 | 96 | 1 | 14 | 7
Cn1c(O)c(N=Nc2ccccc2[N+](=O)[O-])c2ccccc21 | 2 | -2 | 94 | 4 | -2 | -5
COc1ccc(CNC(=O)c2cccc3c(-c4cccc(C(N)=O)c4)coc23)cc1OC | 60* | -9 | nt | -42 | -3 | nt
O=C(NCc1ccccc1)c1ccc(C(=O)NCc2ccccc2)cc1 | -3 | -6 | 79* | 8 | -1 | -5
CN(C)CCCNCCCNC(=O)c1ccco1 | 6 | -9 | 90 | 65*! | 0 | 2
Cc1csc(C(=O)O)c1NC(=O)c1cccc([N+](=O)[O-])c1 | -1 | -7 | 43* | -2 | -4 | 4
Cc1cc(NC(=O)c2cccc(S(=O)(=O)N3CCOCC3)c2)no1 | 0 | nt | 102 | 16 | 1 | -1
